A short description of the test: chemical genetic growth profiling, strain panel (AID 1159580).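 Note: tested at 20 µM; growth read once vehicle control cultures reached saturation at 30 °C; 1 = growth at the plate median or of vehicle wells; lower values mean less growth of the strain.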 Conditions: growth OD.
Where [1] appears, read: S. cerevisiae deletion strains, locus YAL013W, strain DEP1, stronger effect = lower value.
[2] abbreviates: S. cerevisiae deletion strains, locus YAL040C, strain CLN3, stronger effect = lower value.
The mark [3] stands for this setting: S. cerevisiae deletion strains, locus YCL061C, strain MRC1 (second series), stronger effect = lower value.
The mark [4] stands for this setting: S. cerevisiae deletion strains, locus YDR150W, strain NUM1, stronger effect = lower value.
The mark [5] stands for this setting: S. cerevisiae deletion strains, locus YDR363W, strain ESC2, stronger effect = lower value.
Setting [6] is: S. cerevisiae deletion strains, locus YER002W, strain NOP16, stronger effect = lower value.
[7] abbreviates: S. cerevisiae deletion strains, locus YJR075W, strain HOC1, stronger effect = lower value.
Where [8] appears, read: S. cerevisiae deletion strains, locus YMR307W, strain GAS1, stronger effect = lower value.
The mark [9] stands for this setting: S. cerevisiae deletion strains, locus YNL153C, strain GIM3, stronger effect = lower value.
[10] abbreviates: S. cerevisiae deletion strains, locus YNL175C, strain NOP13, stronger effect = lower value.
The mark [11] stands for this setting: S. cerevisiae deletion strains, locus YNL197C, strain WHI3, stronger effect = lower value.
Where [12] appears, read: S. cerevisiae deletion strains, locus YNL224C, strain SQS1, stronger effect = lower value.
[13] abbreviates: S. cerevisiae deletion strains, locus YOR083W, strain WHI5 (second series), stronger effect = lower value.
The mark [14] stands for this setting: S. cerevisiae deletion strains, locus YPL055C, strain LGE1, stronger effect = lower value.
Setting [15] is: S. cerevisiae deletion strains, locus YPL241C, strain CIN2, stronger effect = lower value.
Where [16] appears, read: S. cerevisiae deletion strains, locus YGR078C, strain PAC10, stronger effect = lower value.
The mark [17] stands for this setting: S. cerevisiae deletion strains, locus YNL322C, strain KRE1, stronger effect = lower value.
Setting [18] is: S. cerevisiae deletion strains, locus YBR229C, strain ROT2, stronger effect = lower value.
[19] abbreviates: S. cerevisiae deletion strains, locus YCL061C, strain MRC1, stronger effect = lower value.
Where [20] appears, read: S. cerevisiae deletion strains, locus YDL101C, strain DUN1, stronger effect = lower value.
Where [21] appears, read: S. cerevisiae deletion strains, locus YDL134C, strain PPH21, stronger effect = lower value.
Where [22] appears, read: S. cerevisiae deletion strains, locus YEL061C, strain CIN8, stronger effect = lower value.
[23] abbreviates: S. cerevisiae deletion strains, locus YHR030C, strain SLT2, stronger effect = lower value.
Setting [24] is: S. cerevisiae deletion strains, locus YHR087W, strain rtc3, stronger effect = lower value.
Setting [25] is: S. cerevisiae deletion strains, locus YJR043C, strain POL32, stronger effect = lower value.
Where [26] appears, read: S. cerevisiae deletion strains, locus YKL190W, strain CNB1, stronger effect = lower value.
Setting [27] is: S. cerevisiae deletion strains, locus YLR039C, strain RIC1, stronger effect = lower value.
Setting [28] is: S. cerevisiae deletion strains, locus YLR058C, strain SHM2 (second series), stronger effect = lower value.
Where [29] appears, read: S. cerevisiae deletion strains, locus YLR085C, strain ARP6, stronger effect = lower value.
Where [30] appears, read: S. cerevisiae deletion strains, locus YLR262C, strain YPT6, stronger effect = lower value.
The mark [31] stands for this setting: S. cerevisiae deletion strains, locus YML094W, strain GIM5, stronger effect = lower value.
Setting [32] is: S. cerevisiae deletion strains, locus YMR219W, strain ESC1, stronger effect = lower value.
[33] abbreviates: S. cerevisiae deletion strains, locus YMR263W, strain SAP30, stronger effect = lower value.
[34] abbreviates: S. cerevisiae deletion strains, locus YNL298W, strain CLA4 (second series), stronger effect = lower value.
Setting [35] is: S. cerevisiae deletion strains, locus YNR030W, strain Alg12, stronger effect = lower value.
Where [36] appears, read: S. cerevisiae deletion strains, locus YPR135W, strain CTF4, stronger effect = lower value.
[37] abbreviates: S. cerevisiae strains, strain wild type, stronger effect = lower value.

About 2,000 (36%) of roughly 5,500 compounds were called active. About 18% were inconclusive and are not listed. The list shows a part of the results. Values without a mark were called inactive. Cut-off read from the data, not from the text of the source: active = normalized growth mostly below about 0.91 (no sharp cut-off); inconclusive = no clear call, values can overlap the other calls; inactive = mostly above about 0.92.

As to `COC1(C2=NCCN2)COc2ccccc2O1` (stereo not drawn), the normalized growth is 1 under setting [1]; 1.01 under setting [2]; 1.01 under setting [3]; 1.02 under setting [4]; 0.995 under setting [5]; 1 under setting [6]. The normalized growth is 1.01 under setting [7]; 0.998 under setting [8]; 0.995 (S. cerevisiae deletion strains, locus YNL128W, strain TEP1, stronger effect = lower value); 1.03 under setting [9]; 1 under setting [10]; 1.01 under setting [11]. Further, the normalized growth by setting is: under setting [12], 1.01; under setting [13], 1.02; under setting [14], 0.996; under setting [15], 1.01.

With `Nn1nnc2ccccc21`, the normalized growth is, setting by setting: under setting [1], 1.01; under setting [2], 1.02; under setting [3], 1.01; under setting [5], 1; under setting [6], 1.01; under setting [16], 1.01. In addition, the normalized growth reads like this: under setting [10], 0.991; under setting [11], 1.01; under setting [12], 0.998; under setting [17], 1.02; under setting [13], 0.998; under setting [14], 1.02.

On to `N#CCCNc1cc(C(F)(F)F)cc(C(F)(F)F)c1`, for which the normalized growth is, setting by setting: under setting [1], 0.98; under setting [18], 0.985; under setting [19], 0.96; under setting [20], 0.986; under setting [21], 0.99; under setting [4], 0.96. Moreover, the normalized growth by setting is: under setting [22], 0.975; under setting [16], 0.947; (S. cerevisiae deletion strains, locus YGR229C, strain SMI1, stronger effect = lower value) 0.981; under setting [23], 0.867; under setting [24], 0.989; (S. cerevisiae deletion strains, locus YJL187C, strain SWE1, stronger effect = lower value) 0.986. Also, the normalized growth was 0.97 under setting [25]; 0.883 (active) under setting [7]; 0.981 under setting [26]; 0.848 under setting [27]; 1.01 under setting [28]; 0.837 under setting [29]. In addition, the normalized growth is, setting by setting: under setting [30], 0.844; under setting [31], 0.918; under setting [32], 0.987; under setting [33], 0.991; under setting [8], 0.903; under setting [9], 0.96. The normalized growth by setting is: under setting [34], 0.954; under setting [17], 0.957; under setting [35], 0.902; under setting [14], 0.893; under setting [15], 0.947; under setting [36], 0.801. The normalized growth under setting [37] is 0.991.

For the compound `FC(F)(F)c1cc(NC2=NCCN=C(Nc3cc(C(F)(F)F)cc(C(F)(F)F)c3)SS2)cc(C(F)(F)F)c1`, the normalized growth by setting is: under setting [1], 1.01; under setting [18], 1.01; under setting [19], 0.997; under setting [20], 0.993; under setting [21], 0.999; under setting [4], 1.04. The normalized growth reads like this: under setting [22], 1; under setting [16], 1; under setting [23], 0.952; under setting [24], 0.997; under setting [25], 0.993; under setting [7], 0.989. Moreover, the normalized growth was 1.01 under setting [26]; 0.977 under setting [27]; 1.01 under setting [28]; 0.978 under setting [29]; 0.979 under setting [30]; 0.975 under setting [31]. The normalized growth under setting [32] is 1; the normalized growth under setting [33] was 1.02; the normalized growth under setting [8] was 0.916; the normalized growth under setting [9] was 1.02; the normalized growth under setting [34] is 1.01; the normalized growth under setting [17] is 1. The normalized growth was 0.988 under setting [35]; 1.05 under setting [14]; 0.99 under setting [15]; 0.95 under setting [36]; 1.01 under setting [37].

The values are drawn from PubChem BioAssay AID1159580 (chemical genetic matrix, 2015).
